# Data from PubChem BioAssay.
# Calls of active or inactive are those of the source.
# Experiments:
# [1] = small molecules captured by biotinylated probe aFSTL3 – biochemical, small-molecule microarray, fluorescence 635/667, stem cell growth factor project, primary screen (AID 1064); conditions: higher = more signal;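 note: measures binding of the biotinylated anti-FSTL3 antibody to printed compounds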
# [2] = binders from COS7 lysate, DM2A8 probe, primary screen, torsin A project, cell lysate, small-molecule microarray, fluorescence 635/667 (AID 1065); conditions: higher = more signal, COS7 lysate expressing mutant human TOR1A
# [3] = small molecules captured by biotinylated probe aFGF2 – biochemical, small-molecule microarray, fluorescence 635/667, stem cell growth factor project, primary screen (AID 1067); conditions: higher = more signal;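 note: measures binding of biotinylated aFGF2 protein to printed compounds on slides; z-score merges feature fluorescence and signal-to-noise across triplicate slides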
# [4] = small molecules captured by biotinylated probe aFGF10 – biochemical, small-molecule microarray, fluorescence 635/667, stem cell growth factor project, primary screen (AID 1071); conditions: higher = more signal;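 note: score merges 667 nm spot intensity and signal to noise from triplicate slides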
# [5] = molecular target: Neurogenic locus notch homolog protein 2 (Homo sapiens) (UniProt Q04721); experiment: small molecules binding Notch2 protein – biochemical, small-molecule microarray, 635 nm fluorescence, stem cell growth factors, primary screen (AID 1073); conditions: higher = more signal
# Neurogenic locus notch homolog protein 2 (Homo sapiens), sequence (Q04721 whole entry, looked up, canonical isoform): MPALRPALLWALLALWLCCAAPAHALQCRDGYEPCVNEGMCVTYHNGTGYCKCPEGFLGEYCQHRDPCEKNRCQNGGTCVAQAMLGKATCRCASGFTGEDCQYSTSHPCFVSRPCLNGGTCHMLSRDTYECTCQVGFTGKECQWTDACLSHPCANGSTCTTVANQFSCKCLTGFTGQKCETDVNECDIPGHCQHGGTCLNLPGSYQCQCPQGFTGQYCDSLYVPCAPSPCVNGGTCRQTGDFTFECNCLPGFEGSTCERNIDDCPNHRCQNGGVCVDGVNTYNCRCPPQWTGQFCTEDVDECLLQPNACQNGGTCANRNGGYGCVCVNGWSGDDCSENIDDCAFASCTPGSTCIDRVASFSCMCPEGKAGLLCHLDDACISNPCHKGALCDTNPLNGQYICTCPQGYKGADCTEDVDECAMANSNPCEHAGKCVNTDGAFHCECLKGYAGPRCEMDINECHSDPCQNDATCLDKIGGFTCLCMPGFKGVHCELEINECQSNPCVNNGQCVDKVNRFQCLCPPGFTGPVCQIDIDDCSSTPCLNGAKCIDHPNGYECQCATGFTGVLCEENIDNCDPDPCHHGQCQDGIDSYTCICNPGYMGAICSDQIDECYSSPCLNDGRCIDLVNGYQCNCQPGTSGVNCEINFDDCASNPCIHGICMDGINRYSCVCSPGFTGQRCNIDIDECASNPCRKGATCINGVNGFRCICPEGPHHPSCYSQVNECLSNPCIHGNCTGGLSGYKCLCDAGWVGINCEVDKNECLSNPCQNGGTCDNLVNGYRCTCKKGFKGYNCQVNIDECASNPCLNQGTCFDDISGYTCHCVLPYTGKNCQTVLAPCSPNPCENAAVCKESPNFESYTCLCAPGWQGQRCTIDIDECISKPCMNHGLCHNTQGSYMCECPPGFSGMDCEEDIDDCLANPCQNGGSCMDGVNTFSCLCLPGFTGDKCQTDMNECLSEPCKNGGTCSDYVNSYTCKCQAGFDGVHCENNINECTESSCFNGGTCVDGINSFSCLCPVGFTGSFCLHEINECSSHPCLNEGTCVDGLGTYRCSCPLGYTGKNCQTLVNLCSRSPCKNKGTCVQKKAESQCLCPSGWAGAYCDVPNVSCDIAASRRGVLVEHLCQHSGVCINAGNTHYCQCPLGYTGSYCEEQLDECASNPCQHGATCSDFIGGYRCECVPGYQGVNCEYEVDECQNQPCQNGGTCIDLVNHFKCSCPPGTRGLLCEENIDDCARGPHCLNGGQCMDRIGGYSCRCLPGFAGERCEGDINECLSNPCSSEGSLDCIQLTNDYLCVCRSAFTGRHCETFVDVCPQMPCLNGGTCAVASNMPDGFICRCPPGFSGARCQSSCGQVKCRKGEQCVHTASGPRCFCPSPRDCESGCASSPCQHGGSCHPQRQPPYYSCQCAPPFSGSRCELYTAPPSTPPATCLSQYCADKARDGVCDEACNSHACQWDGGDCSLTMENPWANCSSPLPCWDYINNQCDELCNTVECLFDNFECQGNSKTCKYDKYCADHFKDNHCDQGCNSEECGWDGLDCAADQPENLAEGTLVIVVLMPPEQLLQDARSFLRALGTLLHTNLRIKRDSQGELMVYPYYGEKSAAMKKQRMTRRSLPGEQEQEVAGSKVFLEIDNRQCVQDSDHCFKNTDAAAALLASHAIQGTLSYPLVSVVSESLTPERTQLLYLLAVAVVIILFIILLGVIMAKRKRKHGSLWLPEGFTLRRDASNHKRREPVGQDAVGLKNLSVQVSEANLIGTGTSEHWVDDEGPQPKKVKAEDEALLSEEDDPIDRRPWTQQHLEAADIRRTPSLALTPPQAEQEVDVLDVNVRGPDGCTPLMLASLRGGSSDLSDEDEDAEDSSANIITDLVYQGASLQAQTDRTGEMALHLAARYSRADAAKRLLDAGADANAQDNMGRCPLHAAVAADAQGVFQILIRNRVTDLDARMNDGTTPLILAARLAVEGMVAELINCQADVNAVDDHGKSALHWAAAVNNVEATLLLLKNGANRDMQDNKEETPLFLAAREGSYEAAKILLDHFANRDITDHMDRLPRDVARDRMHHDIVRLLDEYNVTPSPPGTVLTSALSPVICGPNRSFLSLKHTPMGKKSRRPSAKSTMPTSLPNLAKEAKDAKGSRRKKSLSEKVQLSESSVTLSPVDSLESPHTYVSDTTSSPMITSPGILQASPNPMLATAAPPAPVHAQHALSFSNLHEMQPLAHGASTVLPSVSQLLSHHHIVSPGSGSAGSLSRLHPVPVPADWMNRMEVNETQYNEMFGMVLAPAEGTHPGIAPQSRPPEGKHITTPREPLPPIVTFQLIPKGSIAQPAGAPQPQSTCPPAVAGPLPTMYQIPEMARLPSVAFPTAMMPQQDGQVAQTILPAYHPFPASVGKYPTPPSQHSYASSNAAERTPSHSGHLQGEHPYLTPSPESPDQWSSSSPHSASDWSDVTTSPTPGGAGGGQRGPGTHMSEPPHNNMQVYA
# [6] = molecular target: Pro-neuregulin-1, membrane-bound isoform (Homo sapiens) (UniProt Q02297); experiment: small molecules binding neuregulin-1 protein – biochemical, small-molecule microarray, fluorescence 635/667, psychiatric disease protein project, primary screen (AID 1075); conditions: NRG1 binding, 635 nm fluorescence, higher = more signal;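 note: score combines 667 nm spot fluorescence with signal to noise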
# Pro-neuregulin-1, membrane-bound isoform (Homo sapiens), sequence (Q02297 whole entry, looked up, the tested form may be a part, canonical isoform): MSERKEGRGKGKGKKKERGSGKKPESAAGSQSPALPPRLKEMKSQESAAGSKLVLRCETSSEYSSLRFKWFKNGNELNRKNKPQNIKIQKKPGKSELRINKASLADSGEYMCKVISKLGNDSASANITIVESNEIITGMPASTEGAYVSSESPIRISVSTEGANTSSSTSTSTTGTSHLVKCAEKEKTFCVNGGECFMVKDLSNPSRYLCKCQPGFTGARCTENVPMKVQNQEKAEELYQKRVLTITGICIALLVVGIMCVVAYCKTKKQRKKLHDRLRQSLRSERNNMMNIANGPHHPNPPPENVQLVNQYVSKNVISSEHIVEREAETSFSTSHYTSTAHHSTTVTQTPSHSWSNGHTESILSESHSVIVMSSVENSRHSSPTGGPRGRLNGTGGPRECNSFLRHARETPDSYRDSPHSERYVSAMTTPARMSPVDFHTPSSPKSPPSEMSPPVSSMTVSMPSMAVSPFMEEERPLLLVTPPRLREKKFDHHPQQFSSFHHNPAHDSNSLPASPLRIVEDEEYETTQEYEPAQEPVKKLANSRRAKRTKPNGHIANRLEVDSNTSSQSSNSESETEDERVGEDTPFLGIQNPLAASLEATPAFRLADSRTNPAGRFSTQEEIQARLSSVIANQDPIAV
# [7] = system: Neuregulin-1 EGF-like domain; experiment: small molecules binding NRG1 EGF domain – biochemical, small-molecule microarray, 635 nm fluorescence, primary screen (AID 1081); conditions: higher = more signal;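 note: binding of the protein to compounds printed on small-molecule microarray slides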
# [8] = FRG1 expression reporter modulators in myotubes – cell-based, C2C12 myotubes, firefly/Renilla luciferase, luminescence, FRG1 inhibition for FSHD, primary screen (AID 1084); conditions: FRG1 promoter luciferase, higher = more signal, called active from +8 up or from −8 down
# [9] = small molecules captured by biotinylated probe aFST – biochemical, small-molecule microarray, fluorescence 635/667, stem cell growth factor project, primary screen (AID 1086); conditions: higher = more signal;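 note: score merges 667 nm fluorescence with signal-to-noise of each printed compound spot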
# [10] = binders of probe aHhip on microarray, primary screen, stem cell growth factor project, biochemical, small-molecule microarray, fluorescence 635/667 (AID 1087); conditions: higher = more signal;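 note: score merges spot fluorescence at 667nm with spot signal to noise ratio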
Compound,composite z-score [1],composite z-score [2],composite z-score [3],composite z-score [4],composite z-score [5],composite z-score [6],composite z-score [7],z-score [8],composite z-score [9],composite z-score [10]
COCCOC(=O)N1C(=O)[C@@]2(c3cc(C#CCCO)ccc31)[C@H](C(=O)N1CCCCCCC1)[C@H]1C(=O)O[C@H](c3ccccc3)[C@H](c3ccccc3)N1[C@@H]2c1ccc(OCCO)cc1,3.17,0.912,0.68,0.395,1.25,1.01,1.18,-1.07 (inactive),2.87,0.0111
C=CC1(C(=O)OC)CC=C(C(=O)OC)CC1 (stereo not given),-0.219,0.191,-0.0226,1.17,1.12,1.73,1.12,-0.941 (inactive),0.0908,0.0623
COCCOC(=O)N1C(=O)[C@@]2(c3cc(C#CCC(C(=O)OC)C(=O)OC)ccc31)[C@H](c1ccccc1OCCO)N1[C@H](c3ccccc3)[C@H](c3ccccc3)OC(=O)[C@H]1[C@@H]2C(=O)N1CCN(c2ncccn2)CC1,-0.266,0.273,0.137,0.432,0.986,1.32,1.2,-0.796 (inactive),0.74,0.03
C[N+](C)(C)CCCC[C@@H]1NC(=O)[C@H]2C[C@@H](C(=O)NCCCCCCNC(=O)CS)[C@@H](c3cccc(OCCO)c3)N2C1=O,0.227,0.0439,-0.172,-0.83,-1.34,-0.861,0.439,0.816 (inactive),-0.948,-0.261
C=C(C)[C@@H]1CC=C(C(O)C2C=CC3C(=O)N(C)C(=O)C3N2Nc2ccccc2)CC1 (stereo not given in full),0.301,0.122,-0.0216,0.394,1.27,0.624,0.928,0.283 (inactive),0.577,0.176
CC1(C)[C@@H]2CC(C(O)C3C=CC4C(=O)N(Cc5ccccc5)C(=O)C4N3n3cnnc3)=C[C@H]1C2 (stereo not given in full),-0.0224,0.839,0.0119,0.959,1.33,1.56,1.39,0.349 (inactive),1.06,0.0053
COC(=O)C(CC#Cc1ccc2c(c1)[C@]1(C(=O)N2)[C@H](c2ccc(OCCO)cc2)N2[C@H](c3ccccc3)[C@H](c3ccccc3)OC(=O)[C@H]2[C@@H]1C(=O)N1CCc2cc(OC)c(OC)cc2C1)C(=O)OC,0.931,0.802,0.119,1.05,1.42,1.07,1.25,2.24 (inactive),1.6,0.876
COCCOC(=O)N1C(=O)[C@@]2(c3ccccc31)[C@H](c1ccccc1OCCO)N1[C@H](c3ccccc3)[C@H](c3ccccc3)OC(=O)[C@H]1[C@@H]2C(=O)N1CCN(c2ncccn2)CC1,0.0686,1.07,-0.0629,0.0228,0.598,1.38,1.18,-2.05 (inactive),0.152,-0.0672
COCCCNC(=O)[C@@]1(C)c2ccccc2C(=O)N(C(C)C)[C@H]1c1ccc(CO)cc1,-0.427,0.512,-0.0996,-0.0442,0.552,0.302,1.48,0.214 (inactive),0.114,0.0201
CC(C)C(CO)N1C(=O)[C@@H]2C3C(=O)OCCC/C=C\[C@H]3OC23C=CCN(CCN2CCOCC2)C(=O)[C@@H]13 (stereo not given in full),-0.364,-0.306,-0.116,-0.294,-0.853,-0.197,0.366,1.3 (inactive),-0.139,0.0623
C=CCOC(=O)[C@@H]1[C@H]2C(=O)O[C@H](c3ccccc3)[C@H](c3ccccc3)N2[C@H](c2ccc(OCCOC(=O)[C@H]3C[C@H]4C(=O)N5CCC[C@H]5C(=O)N4[C@H]3c3ccc(O)cc3)cc2)[C@@]12C(=O)Nc1ccc(I)cc12,-0.493,0.942,-0.0958,0.59,0.929,0.782,1.24,-0.627 (inactive),-0.0364,-0.34
COc1ccc(CCNC(=O)[C@@]2(Sc3ccc(C)cc3)CC(=O)N(C3Cc4ccccc4C3)[C@@H]2c2ccc(CO)cc2I)cc1,0.538,0.0778,-0.0558,-0.183,-0.813,1.54,0.948,-0.518 (inactive),0.0627,0.0854
COc1cc(COC(C)=O)ccc1OC(C)=O,0.299,-0.0075,0.188,0.209,0.137,0.14,-0.464,-0.681 (inactive),0.408,0.318
O=C1NC(=O)C2C1C=CC(C(O)c1cccs1)N2Nc1ccc(Cl)cc1Cl (stereo not given),0.709,-0.232,-0.0647,0.0409,-0.0246,1.25,1.14,0.224 (inactive),0.0983,-0.191
CC(C)NC(=O)[C@@H]1c2ccccc2C(=O)N(C2Cc3ccccc3C2)[C@H]1c1ccc(CO)cc1,0.351,0.329,-0.0234,0.0799,0.526,0.634,0.998,-0.943 (inactive),0.148,-0.131
COCCOC(=O)N1C(=O)[C@@]2(c3cc(C#CC4(O)CCCCCC4)ccc31)[C@H](c1ccccc1OCCO)N1[C@H](c3ccccc3)[C@H](c3ccccc3)OC(=O)[C@H]1[C@@H]2C(=O)N1CCN(c2ncccn2)CC1,-0.383,0.604,-0.0425,0.801,1.08,1.15,1.26,-0.422 (inactive),0.484,-0.134
CO[C@H]1O[C@H](CO)[C@@H](OC(=O)Nc2ccc(C(F)(F)F)cc2)[C@H](OC(=O)Nc2ccc3c(c2)OCO3)[C@@H]1OC(=O)Nc1ccc2c(c1)OCO2,-0.139,1.62,0.0666,1.22,1.51,1.76,1.29,3.93 (inactive),-0.0167,0.124
COC(=O)[C@@]1(Cc2ccc(F)cc2)[C@H]2c3cc(C(=O)N(C)C)n(Cc4ccccc4)c3C[C@H]2CN1C(=O)c1ccccc1,-0.0364,-0.267,0.0103,0.314,1.58,1.32,0.337,0.403 (inactive),1.35,2.22
COc1ccc(C(=O)Nc2ccc(CN3C(=O)[C@]4(O[C@H](CCO)[C@@H]([Si](C)(C)c5ccc(OC)cc5)[C@@H]4C)c4ccccc43)cc2)cc1,-0.329,0.0876,-0.087,0.245,0.561,0.77,0.836,-4.05 (inactive),0.305,0.432
COC(=O)[C@@]1(Cc2ccc(F)cc2)[C@H]2c3cc(C(=O)N(C)C)n(Cc4ccc(Cl)c(C(F)(F)F)c4)c3C[C@H]2CN1C(=O)c1ccccc1,1.15,1.65,-0.0355,0.215,1.74,1.83,1.31,1.3 (inactive),1.71,-0.0296
CCCC[C@@H]1C[C@H]1[C@@H](NC(=O)c1ccco1)c1ccc(-c2ccccc2)cc1,-0.207,-0.194,-0.176,0.203,0.571,-0.343,1.02,1.85 (inactive),0.425,0.0922
CC(C)=CCN[C@H](CO)c1ccccc1,-0.122,-0.428,-0.0732,0.897,0.794,-0.419,0.249,1.07 (inactive),-0.0489,0.0129
COC(=O)[C@H](Cc1ccccc1)N1CC2=C[C@@H](C3CC3)n3c(=O)n(C)c(=O)n3[C@H]2[C@@H]1[C@@H](O)Cc1ccccc1,-0.575,1.5,0.0066,0.369,0.319,0.323,0.997,0.892 (inactive),0.559,-0.296
O=C1C2C=CC(C(O)Cc3ccccc3)N(n3cnnc3)C2C(=O)N1Cc1ccccc1 (stereo not given),0.442,-0.0532,0.038,0.426,1.43,0.489,0.984,0.793 (inactive),0.307,-0.186
COC(=O)[C@@]1(Cc2ccccc2)[C@H]2c3cc(C(=O)N4CCCC4)n(Cc4ccc(S(C)(=O)=O)cc4)c3C[C@H]2CN1C(=O)c1ccccc1,1,0.0844,0.371,-0.0015,1.68,1.66,1.31,1.45 (inactive),1.23,0.939
O=C(NCCO)C1=C[C@H](Oc2ccccc2I)[C@@H](O)[C@H](N(Cc2ccco2)C(=O)Cc2ccccc2)C1,0.0391,0.208,-0.112,0.236,0.299,-0.352,-0.473,0.157 (inactive),-0.0165,0.12
[N-]=[N+]=NCc1ccccc1C[C@]1(C(N)=O)COC(c2ccc(OCCCO)cc2)=N1,0.293,2.02,-0.0805,-0.101,0.63,1.59,1.03,-1.41 (inactive),0.847,0.154
